# Changes are numbered by the printed parent chain.
# What was measured:
# Assay in all cases: PBM; 200 nM protein, PBS
# Settings in all cases: dsDNA, one strand shown
# NKX2-5 [1] = target: NKX2-5 (Homo sapiens, UniProt P52952 125-210, R139K)
# NKX2-4 [2] = target: T1, NKX2-4 (Homo sapiens, UniProt Q9H2Z4 175-261, P217L)
# T1 sequence: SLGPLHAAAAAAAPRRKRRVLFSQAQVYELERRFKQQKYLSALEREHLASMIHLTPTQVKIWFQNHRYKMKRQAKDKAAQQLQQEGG
# NKX2-4 [3] = target: T2, NKX2-4 (Homo sapiens, UniProt Q9H2Z4 175-261, T231S)
# T2 sequence: T1 sequence with L43P, T57S
# NKX2-4 [4] = target: T3, NKX2-4 (Homo sapiens, UniProt Q9H2Z4 175-261)
# T3 sequence: T1 sequence with L43P
# NKX2-6 [5] = target: T4, NKX2-6 (Homo sapiens, UniProt A6NCS4 118-204, R150C)
# T4 sequence: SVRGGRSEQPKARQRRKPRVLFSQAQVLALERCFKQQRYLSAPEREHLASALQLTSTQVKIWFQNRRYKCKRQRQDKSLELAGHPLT
# NKX2-6 [6] = target: T5, NKX2-6 (Homo sapiens, UniProt A6NCS4 118-204)
# T5 sequence: T4 sequence with C33R
# NKX2-4 [7] = target: T6, NKX2-4 (Homo sapiens, UniProt Q9H2Z4 175-261, R246Q)
# T6 sequence: T1 sequence with L43P, R72Q
# NKX2-6 [8] = target: T7, NKX2-6 (Homo sapiens, UniProt A6NCS4 118-204, F151L)
# T7 sequence: T4 sequence with C33R, F34L
# NKX2-5 [9] = target: NKX2-5 (Homo sapiens, UniProt P52952 125-210)
# NKX3-2 [10] = target: NKX3-2 (Homo sapiens, UniProt P78367 192-278, P234S)
# NKX3-2 [11] = target: NKX3-2 (Homo sapiens, UniProt P78367 192-278)
# NKX3-2 (Homo sapiens, UniProt P78367 192-278), sequence (P78367 192-278): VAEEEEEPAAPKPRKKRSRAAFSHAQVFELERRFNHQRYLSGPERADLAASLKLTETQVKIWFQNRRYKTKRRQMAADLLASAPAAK
# NKX2-5 (Homo sapiens, UniProt P52952 125-210, R139K), sequence (P52952 125-210 R139K): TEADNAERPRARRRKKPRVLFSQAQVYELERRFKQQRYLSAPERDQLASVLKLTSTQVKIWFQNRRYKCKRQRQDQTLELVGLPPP
# NKX2-5 (Homo sapiens, UniProt P52952 125-210), sequence (P52952 125-210): as the sequence (P52952 125-210 R139K) above, with K15R counted along it
# NKX3-2 (Homo sapiens, UniProt P78367 192-278, P234S), sequence (P78367 192-278 P234S): as the sequence (P78367 192-278) above, with P43S counted along it
Sequence,binding signal (NKX2-5 [1]),binding signal (NKX2-4 [2]),binding signal (NKX2-4 [3]),binding signal (NKX2-4 [4]),binding signal (NKX2-6 [5]),binding signal (NKX2-6 [6]),binding signal (NKX2-4 [7]),binding signal (NKX2-6 [8]),binding signal (NKX2-5 [9]),binding signal (NKX3-2 [10]),binding signal (NKX3-2 [11])
CTACTTGA,"12.3 upbm affinity estimate (log intensity, higher = more binding, comparable within an allelic series)","12.6 upbm affinity estimate (log intensity, higher = more binding, comparable within an allelic series)","13 upbm affinity estimate (log intensity, higher = more binding, comparable within an allelic series)","12.4 upbm affinity estimate (log intensity, higher = more binding, comparable within an allelic series)","11.6 upbm affinity estimate (log intensity, higher = more binding, comparable within an allelic series)","13.3 upbm affinity estimate (log intensity, higher = more binding, comparable within an allelic series)","13.1 upbm affinity estimate (log intensity, higher = more binding, comparable within an allelic series)","10.5 upbm affinity estimate (log intensity, higher = more binding, comparable within an allelic series)","12.3 upbm affinity estimate (log intensity, higher = more binding, comparable within an allelic series)",,
ACTTGAGA,"12.3 upbm affinity estimate (log intensity, higher = more binding, comparable within an allelic series)","12.6 upbm affinity estimate (log intensity, higher = more binding, comparable within an allelic series)","12.9 upbm affinity estimate (log intensity, higher = more binding, comparable within an allelic series)","12.4 upbm affinity estimate (log intensity, higher = more binding, comparable within an allelic series)",,,"13.1 upbm affinity estimate (log intensity, higher = more binding, comparable within an allelic series)","10.7 upbm affinity estimate (log intensity, higher = more binding, comparable within an allelic series)","12.2 upbm affinity estimate (log intensity, higher = more binding, comparable within an allelic series)",,
CACTCGAA,"12 upbm affinity estimate (log intensity, higher = more binding, comparable within an allelic series)","12.5 upbm affinity estimate (log intensity, higher = more binding, comparable within an allelic series)","13 upbm affinity estimate (log intensity, higher = more binding, comparable within an allelic series)","12.5 upbm affinity estimate (log intensity, higher = more binding, comparable within an allelic series)",,,"13.1 upbm affinity estimate (log intensity, higher = more binding, comparable within an allelic series)",,"11.9 upbm affinity estimate (log intensity, higher = more binding, comparable within an allelic series)",,
ACGGCCTG,"8.92 upbm affinity estimate (log intensity, higher = more binding, comparable within an allelic series)","9.73 upbm affinity estimate (log intensity, higher = more binding, comparable within an allelic series)","9.59 upbm affinity estimate (log intensity, higher = more binding, comparable within an allelic series)","9.65 upbm affinity estimate (log intensity, higher = more binding, comparable within an allelic series)",,,"9.71 upbm affinity estimate (log intensity, higher = more binding, comparable within an allelic series)",,"8.81 upbm affinity estimate (log intensity, higher = more binding, comparable within an allelic series)",,
CGTGCACG,"8.84 upbm affinity estimate (log intensity, higher = more binding, comparable within an allelic series)",,,,,,,,"8.84 upbm affinity estimate (log intensity, higher = more binding, comparable within an allelic series)",,
CCTCTTAA,"12.3 upbm affinity estimate (log intensity, higher = more binding, comparable within an allelic series)","12.4 upbm affinity estimate (log intensity, higher = more binding, comparable within an allelic series)","12.7 upbm affinity estimate (log intensity, higher = more binding, comparable within an allelic series)","12.3 upbm affinity estimate (log intensity, higher = more binding, comparable within an allelic series)",,"13.4 upbm affinity estimate (log intensity, higher = more binding, comparable within an allelic series)","12.9 upbm affinity estimate (log intensity, higher = more binding, comparable within an allelic series)","10.5 upbm affinity estimate (log intensity, higher = more binding, comparable within an allelic series)","12.3 upbm affinity estimate (log intensity, higher = more binding, comparable within an allelic series)",,
CATGCGCC,"8.86 upbm affinity estimate (log intensity, higher = more binding, comparable within an allelic series)",,,,,,,,"8.85 upbm affinity estimate (log intensity, higher = more binding, comparable within an allelic series)",,
AAGTGGTC,"12.6 upbm affinity estimate (log intensity, higher = more binding, comparable within an allelic series)","12.4 upbm affinity estimate (log intensity, higher = more binding, comparable within an allelic series)","12.8 upbm affinity estimate (log intensity, higher = more binding, comparable within an allelic series)",,"11.8 upbm affinity estimate (log intensity, higher = more binding, comparable within an allelic series)","13.4 upbm affinity estimate (log intensity, higher = more binding, comparable within an allelic series)",,"10.5 upbm affinity estimate (log intensity, higher = more binding, comparable within an allelic series)","12.6 upbm affinity estimate (log intensity, higher = more binding, comparable within an allelic series)","12.9 upbm affinity estimate (log intensity, higher = more binding, comparable within an allelic series)","12.9 upbm affinity estimate (log intensity, higher = more binding, comparable within an allelic series)"
CTCTTAAG,"12.3 upbm affinity estimate (log intensity, higher = more binding, comparable within an allelic series)","12.5 upbm affinity estimate (log intensity, higher = more binding, comparable within an allelic series)","12.7 upbm affinity estimate (log intensity, higher = more binding, comparable within an allelic series)","12.3 upbm affinity estimate (log intensity, higher = more binding, comparable within an allelic series)",,"13.5 upbm affinity estimate (log intensity, higher = more binding, comparable within an allelic series)","12.9 upbm affinity estimate (log intensity, higher = more binding, comparable within an allelic series)","10.6 upbm affinity estimate (log intensity, higher = more binding, comparable within an allelic series)","12.3 upbm affinity estimate (log intensity, higher = more binding, comparable within an allelic series)",,
CCAGCCAG,"8.68 upbm affinity estimate (log intensity, higher = more binding, comparable within an allelic series)",,,,,,,,"8.64 upbm affinity estimate (log intensity, higher = more binding, comparable within an allelic series)",,
